Screening data from PubChem BioAssay.
A selection: hits, their analogues and other compounds. The true share with any hit is near 3%.
PPC-1+TRAIL kill: compounds killing PPC-1 cancer cells with TRAIL present (potentiator screen, no TRAIL-free arm) | 220,000 compounds, 0.41% hits | PPC-1 cells + TRAIL, ATPLite viability luminescence | AID 1443 | cell killing (% activity), % at 4 µM or 5 µM;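 active = cell killing above 50% in the first pass at 4 µM, then a duplicate retest at 5 µM averaging 50% or more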;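 also: plate controls were cells with TRAIL plus DMSO for no effect and medium-only wells lacking cells for full effect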
SENP8 block-1: inhibitors of human SENP8 protease. Q96LD8. inhibition, % at 10 µM. 330,000 compounds, 1.2% hits. purified SENP8, Z-RLRGG-aminoluciferin cleavage, luminescence; in the data active = inhibition above about 50%
SENP6 block: inhibitors of human SENP6 protease. Q9GZR1. Recombinant SENP6 catalytic domain, aminoluciferin luminescence. inhibition, % at 10 µM. 330,000 compounds, 1.8% hits;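 active = inhibition above about 50% at the single tested dose, limit read from the data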;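 also: plate controls were DMSO wells with enzyme for no effect and DMSO wells lacking enzyme for full effect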
TRAIL sens C8: sensitizes caspase-8 expressing cells to TRAIL; NB7+C8 cells + TRAIL, ATPlite viability luminescence; inhibition (viability loss, TRAIL sensitization), % at 10 µM; 360,000 compounds, 1% hits;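 active = compounds causing at least 50% loss of cell viability in the single-dose screen, relative to plate controls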
SENP7 block: inhibitors of human SENP7 protease. 330,000 compounds, 1.5% hits. Q9BQF6. recombinant SENP7, Z-RLRGG-aminoluciferin luminescence, 40 min. inhibition, % at 5 µM;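 active = inhibition above about 50% at the single test dose, limit read from the data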;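 also: plate controls were DMSO with enzyme for no effect and no enzyme buffer wells for full effect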
Target sequence (Q9BQF6 706-1050 limits assumed): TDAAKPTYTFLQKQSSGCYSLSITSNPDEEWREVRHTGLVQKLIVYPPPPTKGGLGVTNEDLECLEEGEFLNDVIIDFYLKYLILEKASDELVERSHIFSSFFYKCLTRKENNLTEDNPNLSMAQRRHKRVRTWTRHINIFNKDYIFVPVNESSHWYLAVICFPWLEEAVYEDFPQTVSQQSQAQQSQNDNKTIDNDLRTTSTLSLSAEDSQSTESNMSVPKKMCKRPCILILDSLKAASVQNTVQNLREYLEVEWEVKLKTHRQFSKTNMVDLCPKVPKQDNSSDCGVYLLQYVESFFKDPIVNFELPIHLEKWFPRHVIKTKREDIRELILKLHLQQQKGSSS
SENP8 block-2: blocks human SENP8 cleavage of Nedd8 substrate; recombinant SENP8, Nedd8 substrate fluorescence; inhibition, % at 20 µM; 360,000 compounds, 0.64% hits; AID 602440; Q96LD8; in the data active = inhibition mostly above about 40%, no sharp cut-off; inactive = mostly below about 27%
SENP8 conf: confirmation of human SENP8 protease inhibitors | shares compounds with SENP7 block | Recombinant SENP8, Z-RLRGG-aminoluciferin luminescence, 60 min | inhibition, % at 12.5 µM | 6,200 compounds, 40% hits;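 active = mean inhibition across replicates above about 50%, limit read from the data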
SENP6 conf: human SENP6 inhibition, confirmed. shares compounds with SENP7 block. recombinant SENP6, Z-RLRGG-aminoluciferin luminescence. inhibition, % at 12.5 µM. 6,200 compounds, 58% hits
SENP7 confirm: confirmation of human SENP7 protease inhibitors | shares compounds with SENP7 block | inhibition, % at 12.5 µM | AID 488917 | 6,200 compounds, 69% hits | recombinant SENP7, Z-RLRGG-aminoluciferin luminescence, 40 min
Casp3 select: caspase-3 inhibition (SENP selectivity assay). shares compounds with SENP7 block. 6,200 compounds, 60% hits. purified caspase-3, Z-DEVD-aminoluciferin luminescence, 60 min. inhibition, % at 12.5 µM;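 active = mean inhibition above about 50%, limit read from the data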;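 also: plate controls were enzyme with DMSO for no effect and wells without caspase-3 for full effect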
Target sequence (P42574 28-227 limits assumed): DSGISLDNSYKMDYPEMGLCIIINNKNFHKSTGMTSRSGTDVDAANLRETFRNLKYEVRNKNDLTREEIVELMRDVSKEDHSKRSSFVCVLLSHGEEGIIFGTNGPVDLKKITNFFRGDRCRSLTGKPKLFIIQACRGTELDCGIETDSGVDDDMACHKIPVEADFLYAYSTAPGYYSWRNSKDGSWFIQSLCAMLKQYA
Luc interf: counter-screen for SENP inhibitors: luminescence interference; shares compounds with SENP7 block; Pre-incubated SENP8/Z-RLRGG-aminoluciferin, luciferase luminescence interference; inhibition, % at 12.5 µM; 6,200 compounds, 39% hits;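 active = mean inhibition above about 50% when retested at one dose, limit read from the data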;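 also: plate controls were DMSO wells with completed reaction for no effect and substrate without enzyme for full effect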
An asterisk follows results filed as active; i = inactive; nt = no result given.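 The calls were made as follows, unless noted: active = mean inhibition above about 50% in the one-dose retest (limit read from the data); inactive = the rest.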

SMILES	PPC-1+TRAIL kill	SENP8 block-1	SENP6 block	TRAIL sens C8	SENP7 block	SENP8 block-2	SENP8 conf	SENP6 conf	SENP7 confirm	Casp3 select	Luc interf
O=C(Nc1nccs1)C(Br)C(Br)c1ccccc1 (stereo not drawn)	nt	78.9*	84.2*	39.1	90.8*	3.4	76.2*	73.1*	94.8*	85.3*	9.3
NC(=O)CC1Nc2cccc3cccc(c23)NC1=O (stereo not drawn)	1.0	77.4*	90.6*	-1.1	34.2	-19.3	-2.1	6.1	6.4	1.0	-1.7
COc1ccc(-c2cc(-c3ccc(Cl)cc3)n[nH]2)c(O)c1	nt	64.3*	69.7*	17.7	63.5*	19.1	25.4	48.3	86.6*	13.5	66.5*
Fc1ccc2nc(Nc3ccccc3)sc2c1	26.0	64.2*	46.7	12.5	72.3*	7.4	81.1*	80.7*	95.0*	58.5*	82.2*
Cc1ccc(S(=O)(=O)N2CCOCC2)cc1C(=O)NCCCN1CCCC1=O	nt	nt	nt	-15.6	nt	20.6	nt	nt	nt	nt	nt
COc1cccc2c1-c1c(O)cccc1C2=O	nt	5.9	4.3	-6.0	-0.8	11.5	nt	nt	nt	nt	nt
CCOC(=O)c1oc2ccc(Br)cc2c1COC(=O)C1=COCCO1	nt	1.4	-8.5	-13.9	4.0	13.1	nt	nt	nt	nt	nt
O=C(/C=C/c1ccccc1)c1ccc2c(c1)OCO2	-3.9	76.3*	82.4*	10.3	93.3*	11.6	20.0	50.6*	33.0	28.1	89.5*
COc1ccc(-n2c(NC(=O)c3ccc(Br)o3)c(C#N)c3nc4ccccc4nc32)cc1	3.7	nt	nt	nt	nt	nt	nt	nt	nt	nt	nt
O=P(c1ccccc1)(c1ccccc1)c1ccccc1C(Br)Br	nt	nt	nt	1.0	nt	20.2	nt	nt	nt	nt	nt
CC(C)(C)C(=O)Nc1ccc(-c2nc3ccccc3c(=O)o2)cc1	41.1	-0.9	62.0*	59.2*	67.5*	-14.9	3.5	6.4	11.7	12.7	6.2
COc1ccc(N2CCN(S(=O)(=O)CC34CCC(CC3=O)C4(C)C)CC2)cc1 (stereo not drawn)	nt	-3.6	-3.0	8.9	2.8	4.4	nt	nt	nt	nt	nt
CC(C)(C)c1ccc(NC(=O)COC(=O)c2ccc([N+](=O)[O-])s2)cc1	-9.1	nt	nt	-2.8	nt	20.4	nt	nt	nt	nt	nt
COC(=O)[C@]12CCCCC=C1N(CCC1=CCCCC1)C(=O)[C@H](CC(=O)NCCCCc1ccccc1)C2	nt	nt	nt	10.9	nt	22.5	nt	nt	nt	nt	nt
COc1ccc2c(COC(=O)c3ccc(C)c(S(=O)(=O)N4CCOCC4)c3)cc(=O)oc2c1	nt	nt	nt	8.2	nt	i	nt	nt	nt	nt	nt
Cc1c(C(=O)N2CCC[C@H]2CO)oc2c(F)cccc12	nt	3.7	-0.2	2.1	7.3	6.4	nt	nt	nt	nt	nt
CC(C(=O)N1CCc2ccccc21)N1CCN(c2cccc(C(F)(F)F)c2)CC1 (stereo not drawn)	nt	-0.4	-5.8	-4.6	4.2	11.8	nt	nt	nt	nt	nt
O=C(Nc1cccnc1)c1cc(-c2ccco2)on1	7.9	23.4	48.6	17.2	58.3*	18.3	39.6	39.3	63.5*	79.0*	1.4
CC1CCC(=O)N(CCC#N)CC1 (stereo not drawn)	nt	-13.2	-20.3	-3.3	-6.3	15.2	nt	nt	nt	nt	nt
S=C(NCCc1ccccn1)Nc1ccccc1Cl	0.3	0.9	-2.8	0.7	3.0	14.4	nt	nt	nt	nt	nt
Nc1c(C(=O)NCc2ccccc2)c2nc3ccccc3nc2n1-c1ccc2c(c1)OCO2	15.9	30.4	67.6*	18.9	-2.9	-260.7	11.2	12.0	-2.8	3.3	-0.5
COc1ccc(-c2cc3cccc(OC)c3oc2=O)cc1	nt	80.2*	80.7*	78.1*	87.0*	-293.3	89.3*	89.6*	99.0*	88.0*	76.3*
N/C(=N\OC(=O)c1ccc(Cl)cc1)c1ccc(Cl)cc1	-2.0	-12.5	8.7	87.8*	53.8*	8.6	9.3	7.0	12.9	5.7	-2.3
N#CC1(NC(=O)CN2c3cccc4cccc(c34)S2(=O)=O)CCCCC1	nt	7.1	-7.3	-2.4	-2.4	i	nt	nt	nt	nt	nt
Cc1ccc(CSc2ccc(-c3cccs3)nn2)cc1	3.4	7.8	25.3	28.7	69.0*	15.7	11.6	11.8	6.5	12.9	5.7
SMILES	PPC-1+TRAIL kill	SENP8 block-1	SENP6 block	TRAIL sens C8	SENP7 block	SENP8 block-2	SENP8 conf	SENP6 conf	SENP7 confirm	Casp3 select	Luc interf
Brc1ccccc1/C=N/Nc1ccccn1	12.7	34.9	-26.7	7.5	86.4*	3.2	-6.3	3.1	9.6	9.9	-3.3
O=C(N/N=C/c1ccccc1)c1[nH]ncc1Br	12.3	86.0*	91.4*	26.6	94.9*	6.0	88.9*	88.0*	98.2*	94.8*	39.6
COc1cccc2cc(-c3nc4ccccc4[nH]3)c(=O)oc12	nt	34.6	49.8	54.3*	59.0*	-290.5	16.0	14.7	20.4	36.3	19.3
Oc1c(Br)cc(/C=N/Nc2ccc(Cl)nn2)cc1Br	nt	-13.1	-4.5	-17.9	-1.9	-0.1	nt	nt	nt	nt	nt
O=C(C[C@@H]1C=C[C@H](NC(=O)Cc2ccccn2)[C@@H](CO)O1)NCCc1ccccc1	nt	nt	nt	-19.6	nt	8.1	nt	nt	nt	nt	nt
O=C(Nc1scc(-c2cccs2)c1C(=O)O)c1cccs1	16.8	75.7*	87.0*	-9.0	-8.0	-126.8	-20.4	79.6*	94.6*	79.6*	84.9*
Cc1c(N2C(=O)CSC23C(=O)Nc2ccccc23)c(=O)n(-c2ccccc2)n1C (stereo not drawn)	-5.9	-0.5	-33.8	10.2	0.3	2.8	nt	nt	nt	nt	nt
CCOC(=O)c1ccc(OCc2nc(-c3cccs3)no2)cc1	8.1	19.1	35.5	25.0	4.0	17.2	nt	nt	nt	nt	nt
CCCCNC(=O)C1(C)CCN1C(=O)c1cccnc1Oc1ccccc1 (stereo not drawn)	nt	nt	nt	4.9	nt	10.9	nt	nt	nt	nt	nt
Cc1ccc(O)c(NC(=O)c2noc3c2CCCCC3)c1	44.6	76.1*	-42.6	11.5	79.7*	-3.8	30.0	24.4	45.5	21.0	41.4
O=C1CSC(c2cccc(F)c2)N1c1ccccc1 (stereo not drawn)	nt	7.1	-5.8	-10.3	-2.6	19.1	nt	nt	nt	nt	nt
CC(Nc1cccc2ccccc12)C(=O)N/N=C/c1ccccn1 (stereo not drawn)	4.0	84.8*	81.2*	-10.9	45.4	18.4	-9.2	4.8	-3.7	1.3	3.5
